Screening results deposited in PubChem BioAssay by Fisher Drug Discovery Resource Center.
NPYLR7 ag = mosquito NPYLR7 agonism. HEK293T NPYLR7/Galpha15, GCaMP6s calcium fluorescence. AID 1259423. 270,000 tested, 0.15% active. activation, % at 10 µM; in the data active = activation above about 40%
hcGAS lum = human cGAS inhibition; Q8N884; recombinant h-cGAS, ATP depletion, Kinase-Glo luminescence; inhibition, % at 12.5 µM; 290,000 tested, 0.081% active; AID 1259398
Target sequence (Q8N884 whole entry, looked up): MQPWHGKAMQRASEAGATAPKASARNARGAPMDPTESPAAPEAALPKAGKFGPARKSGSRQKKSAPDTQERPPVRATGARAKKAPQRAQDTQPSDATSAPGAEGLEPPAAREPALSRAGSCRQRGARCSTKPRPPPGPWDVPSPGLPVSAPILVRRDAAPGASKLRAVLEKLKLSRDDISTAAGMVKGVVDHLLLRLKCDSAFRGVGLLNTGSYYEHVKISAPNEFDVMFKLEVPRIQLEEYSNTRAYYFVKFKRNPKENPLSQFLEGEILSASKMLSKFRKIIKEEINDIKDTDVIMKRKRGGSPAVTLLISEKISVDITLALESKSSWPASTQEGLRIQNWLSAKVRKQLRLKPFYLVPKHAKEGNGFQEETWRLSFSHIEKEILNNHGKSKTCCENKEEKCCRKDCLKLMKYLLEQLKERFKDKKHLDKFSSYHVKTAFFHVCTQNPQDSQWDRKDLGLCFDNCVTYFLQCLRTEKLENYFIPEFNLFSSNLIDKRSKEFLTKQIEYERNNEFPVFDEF
mcGAS inh = inhibitors of mouse cGAS | Q8C6L5 | recombinant cGAS, Kinase-Glo ATP depletion luminescence | inhibition, % at 12.5 µM | 160,000 tested, 0.15% active | AID 1259399
Each line names hits and unclear results; the compound was inactive in the other large screens; ! = a repeat was not active. Only some compounds are listed: those with a hit (about 0.24% of all), similar ones and a draw of the others. Cut-off read from the data, not from the text of the source, unless noted: active = inhibition above about 40%; inactive = the rest.

C=CCOCC(O)CN(Cc1ccc(F)cc1)Cc1cccc(OC)c1 (stereo not given)	none
CSc1nc(N2CCOCC2)c2cnn(CCNC(C)=O)c2n1	none (no result: NPYLR7 ag)
COc1cc(C=NN=CC2=C(N3CCOCC3)C(=Cc3ccccc3)CC2)cc(OC)c1	none
C=C(C)Cn1c(C(=O)N2CCN(C(=O)CCC(=O)OCC)C(C)C2)cc2ccoc21 (stereo not given)	NPYLR7 ag 57
COc1cc(C=C(C#N)S(=O)(=O)c2cc(Br)ccc2Br)ccc1O	NPYLR7 ag 170 (no result: mcGAS inh)
CCN1C(=Cc2cc(C)[n+](CCOC)c(C)c2)Sc2ccccc21	NPYLR7 ag 124 (no result: mcGAS inh)
N#C/C(=C\c1ccc(N2CCCCC2)s1)c1cccc(Cl)c1	none (no result: mcGAS inh)
OCCCN(Cc1ccc(Cl)nc1)CC(F)(F)F	none (no result: mcGAS inh)
CC(C)NC[C@@H](O)c1ccc(O)c(O)c1	none
Cc1c(C#N)sc(NC(=O)CCl)c1C#N	mcGAS inh 45
CC(=O)N1CCc2c(sc(NC(=O)C3=COCCO3)c2-c2nc3ccccc3s2)C1	none (no result: mcGAS inh)
Cc1cccc(-c2nc3c(c(=O)[nH]2)CN(C(=O)c2ccc(Cl)cc2Cl)CC3)c1	none
N=C1/C(=C\c2ccco2)C(=O)N=C2SC(Cc3cccs3)=NN12	hcGAS lum 52 (no result: mcGAS inh)
Cc1cc2c(c(-c3ccc4c(cnn4C)c3)c1)OC(CN)C2 (stereo not given)	NPYLR7 ag 76 (no result: mcGAS inh)
O=C(NC1CCc2[nH]ncc2C1)c1csc2nc(-c3ccccc3)cn12 (stereo not given)	none (no result: mcGAS inh)
CC1(C2CC2)NC(=O)N(CC(=O)N(Cc2cccnc2)c2ccc3c(c2)OCO3)C1=O (stereo not given)	none
O=C1CNc2c(c(=O)oc3ccccc23)N1	hcGAS lum 52 (no result: mcGAS inh)
CCN1CCN(C2=CC3=CC(=C(C#N)C#N)CCC3CC2)CC1 (stereo not given)	NPYLR7 ag active
CN(C(=O)c1ccc(Cl)cc1)C(c1ccc(F)cc1)C1CC1 (stereo not given)	none (no result: mcGAS inh)
CCCCCN=C(N)NN=Cc1c[nH]c2ccc(OC)cc12	NPYLR7 ag 46 (no result: mcGAS inh)
C=CCOc1c(I)cc(/C=N\NC(=O)COc2nc(C)cc(COC)c2C#N)cc1I	none
Cc1cc2c(c(-c3cccs3)c1)OC(CN)C2 (stereo not given)	none (no result: mcGAS inh)
S=c1[nH]nc(-c2cc(-c3cccs3)nc3ccccc23)o1	hcGAS lum 76.8 (no result: mcGAS inh)
C/C=C/C(=O)N1CCC(n2nc(C(=O)OCC)cc2CCC)CC1	none
COCCN(Cc1ccc(OC)cc1)CC(O)COC(C)C (stereo not given)	none
CSc1nc2nc(C)c(CCC(=O)Nc3nccs3)c(C)n2n1	none (no result: mcGAS inh)
N#CC=CN1CCc2ccccc2C1	none (no result: mcGAS inh)
Nc1ccc(Oc2ccc([N+](=O)[O-])cc2)cc1	none (no result: mcGAS inh)
CCCCCCCCCCCCNC(=O)c1c(O)c2ccccc2[nH]c1=O	hcGAS lum 45
CCN1C(=Cc2cc(C)[n+](CC3CCCO3)c(C)c2)Sc2ccccc21 (stereo not given)	NPYLR7 ag 123
Cc1ccc(C2c3cccn3CCCN2Cc2cccc(C(F)(F)F)c2)cc1C (stereo not given)	none
Cc1ccc(C=Nc2ccc(C)c(S(=O)(=O)N3CCOCC3)c2)c(C)c1	none (no result: NPYLR7 ag, mcGAS inh)
Cc1cc(C(=O)N2CCC3(CCCN(CCC4CCCCC4)C3)C2)nn1C (stereo not given)	none (no result: mcGAS inh)
N#C/C(=C/c1ccc(N2CCCCCC2)o1)c1ccc(F)cc1	NPYLR7 ag 88 (no result: mcGAS inh)
CNC(=O)c1cccc(C(=O)OCCc2cccs2)c1	none (no result: mcGAS inh)
O=C(OCc1cc2c(cc1Br)OCO2)c1cccc(O)c1	none (no result: mcGAS inh)
O=C(CN1CCc2ccccc2C1)NCC1CCN(c2ccccc2)C1 (stereo not given)	none (no result: mcGAS inh)
c1csc(C2C3CCc4ccccc4C3=Nc3ncnn32)c1 (stereo not given)	none (no result: mcGAS inh)
CC(=O)c1cccc(NS(=O)(=O)c2cc(C(=O)Nc3ccccc3C)ccc2C)c1	none
N#CC(C#N)=C1C=C2CC(=NCc3ccccc3)CCC2CC1 (stereo not given)	none (no result: mcGAS inh)
O=C(OCc1cc2c(cc1Br)OCO2)c1cnccn1	hcGAS lum 69
Cc1nn2c(=O)[nH]c(SCC(N)=O)nc2c1-c1ccccc1	hcGAS lum 55
Cc1nccc(-c2cccc(N3C(=O)[C@H]4C[C@H]4C3=O)c2)n1	none
Cc1ccccc1Cn1cnc2c(cnn2CCNC(=O)c2ccc(Br)o2)c1=O	none
CNCc1ccc(CN(C)C)cc1	none (no result: mcGAS inh)
CSC(C)C(=O)Nc1ccc(I)cc1 (stereo not given)	none
O=S(=O)(c1ccc(Cl)s1)N1CCN(Cc2ccccn2)CC1	none (no result: mcGAS inh)
COc1cc(C=C(C#N)S(=O)(=O)c2cc(Br)ccc2Br)cc(OC)c1	none (no result: mcGAS inh)
OCCOCCn1cnc(-c2ccccc2)c1-c1ccc(O)c(Cl)c1	none (no result: mcGAS inh)
O=C1C=CC(=NC(=NS(=O)(=O)c2ccccc2)c2ccccc2)C=C1Cl	none
Cc1sc(=NC(=O)c2cccc(C(F)(F)F)c2)n(C(C)C(=O)NC2CC2)c1C (stereo not given)	hcGAS lum 184 (no result: mcGAS inh)
COCc1cc(C)nc(OCC(=O)N/N=C\c2cc(Br)c(O)c(Br)c2)c1C#N	none
COCc1c(Br)c(C)nc(OCC(=O)N/N=C\c2cc(I)c(O)c([N+](=O)[O-])c2)c1C#N	mcGAS inh 83
O=C(Nc1cnn(-c2ccccc2F)c1)N1CCOC2(CCCC2)C1	none (no result: mcGAS inh)
CCOc1ccccc1CN1CCN(Cc2ccc(F)c(F)c2)CC1CCO (stereo not given)	none (no result: mcGAS inh)
O=[Si]=O	mcGAS inh 42.0
CCOC(=O)CCC(=O)N1CCN(C(=O)c2cc3ccoc3n2Cc2ccc(C)cc2)CC1C (stereo not given)	none
CCCC(=Nc1ccccc1O)C1=C(O)CC(CC(C)SCC)CC1=O (stereo not given)	none (no result: mcGAS inh)
O=S(=O)(NCCc1csc2nc(-c3cccs3)nn12)c1cccc(F)c1	none
O=C(O)CN1C(=O)C(=C2C(=O)N(CC(=O)O)c3ccccc32)SC1=S	none
CC(=O)Oc1cc2oc(=O)c(Cl)c(C)c2cc1Cl	hcGAS lum 72
CCC(NC1CCC2(CCNCC2)CC1)c1cc(C)ccn1 (stereo not given)	none (no result: NPYLR7 ag)
COCc1cc(C)nc(OCC(=O)N/N=C\c2cc(I)c(O)c([N+](=O)[O-])c2)c1C#N	mcGAS inh 67
CCN1C(=O)/C(=C\C=C2/Sc3ccccc3N2CC)N(c2ccccc2)C1=S	none
CC(C)Oc1ccc2c(=O)c(Oc3ccc(F)cc3)coc2c1	none (no result: mcGAS inh)
CSc1nnc2c(n1)OC(c1ccc(OC(=O)c3ccc(Br)cc3)cc1)Nc1ccccc1-2 (stereo not given)	NPYLR7 ag 46
O=[N+]([O-])c1cccc(C=Nn2cnc3ccccc32)c1	none
O=C(O)CN1C(=O)/C(=C\c2ccc(OC(=O)c3ccc(Cl)cc3)cc2)SC1=S	none
COc1cc(/C=C(/C#N)c2nc3cc(Cl)ccc3s2)ccc1O	NPYLR7 ag 102 (no result: mcGAS inh)
COC(=O)C1CCCc2c1ccn2Cc1cc(C)on1 (stereo not given)	none (no result: mcGAS inh)
O=C(O)CN1C(=O)C(=NN2C(=O)CSC2=S)c2ccccc21	hcGAS lum 43 (no result: mcGAS inh)
COc1cc2oc(=O)cc(C)c2c(OC)c1OC(C)=O	none (no result: mcGAS inh)
O=C(CC1SC(=O)NC1=O)Oc1ccc(/C=C2\SC(=O)NC2=S)cc1 (stereo not given)	NPYLR7 ag 158, hcGAS lum 44 (no result: mcGAS inh)
CC(=O)Nc1sc2c(c1-c1nc3ccccc3s1)CCN(C(C)=O)C2	none (no result: mcGAS inh)
CC(=O)Nc1ccc(NC(=O)CSc2nc3c(-c4ccccc4)c(C)nn3c(=O)[nH]2)cc1	none
